The record followed here is PubChem BioAssay (Tox21).

Structures are written as SMILES. Inconclusive results are not listed. Active and inactive are the calls of the source. The call rests on the fitted dose curve; in most records, active means well fitted inhibition curve with a large enough effect in the signal ratio in the repeat runs (not every such curve was filed as active); inconclusive means weak or mixed curves, or effect the other way; inactive means no such curve, though single readings can be large or run the other way; the % refers to the signal ratio.
On the % scale 0 is the no-effect control and ±100 the full control effect; potency means the concentration at half of the fitted maximal effect.

Chain of Peroxisome proliferator-activated receptor delta (Homo sapiens) (Q03181 whole entry, looked up): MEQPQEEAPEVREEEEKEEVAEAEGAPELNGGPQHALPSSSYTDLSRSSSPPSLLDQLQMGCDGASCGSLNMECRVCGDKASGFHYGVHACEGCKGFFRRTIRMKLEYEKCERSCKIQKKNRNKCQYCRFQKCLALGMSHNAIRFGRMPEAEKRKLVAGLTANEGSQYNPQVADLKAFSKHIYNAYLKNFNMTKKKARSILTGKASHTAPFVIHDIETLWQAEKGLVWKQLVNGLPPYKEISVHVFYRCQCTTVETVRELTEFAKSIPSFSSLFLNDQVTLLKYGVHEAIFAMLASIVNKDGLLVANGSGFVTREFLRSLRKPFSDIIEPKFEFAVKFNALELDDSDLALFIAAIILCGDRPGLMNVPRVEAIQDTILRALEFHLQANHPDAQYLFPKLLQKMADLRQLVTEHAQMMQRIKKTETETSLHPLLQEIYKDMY

This assay addresses Peroxisome proliferator-activated receptor delta (Homo sapiens) (UniProt Q03181). As to the kind of experiment: qHTS assay to identify small molecule antagonists of the peroxisome proliferator-activated receptor delta (PPARd) signaling pathway (AID 743215).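 Further: cells stimulated with agonist L165041 at 300 nM final during compound exposure.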 The following applies: HEK293H PPARd-UAS-bla, beta-lactamase FRET ratio, antagonist, 17 h; series mostly up to 62 µM; ratio activity, negative = inhibition: at the top concentration. The source says: U.S. Tox21 Program National Center for Advancing Translational Sciences [NCATS] NIH Chemical Genomics Center [NCGC] U.S. Environmental Protection Agency [EPA] National Institutes of Environmental Health Sciences [NIEHS] National Toxicology Program [NTP] U.S. Food and Drug Administration [FDA] Tox21 Assay Overview: The peroxisome proliferator-activated receptors (PPARs) are lipid-activated transcription factors of the nuclear receptor superfamily with three distinct subtypes namely PPAR alpha, PPAR delta (PPARd) and PPAR gamma. All these subtypes heterodimerizes with Retinoid X receptor (RXR) and have different physiological functions. […] To identify the compounds that inhibit PPAR-delta signaling, GeneBLAzer PPAR delta UAS-bla HEK293H cell line (Invitrogen, Carlsbad, CA, USA) containing a beta-lactamase reporter gene under the control of an Upstream Activator Sequence (UAS) was used to screen the Tox21 compound library.
Tox21 Assay Protocol Summary: PPARd-bla cells were dispensed at 3000 cells/5uL/well in 1536-well black wall/clear bottom plates using a Multidrop Combi (Thermo Fisher Scientific, Waltham, MA) dispenser. After the assay plates were incubated at 37 C and 5% CO2 for 5 h, 23 nL of compounds dissolved in DMSO, positive controls or DMSO only was transferred to the assay plate by a Pintool station (Kalypsys, San Diego, CA), followed by addition of 1ul L165041 (300 nM, final concentration in the wells). The assay plates were incubated at 37 C for 17 h, and then 1 uL of LiveBLAzerTM B/G FRET substrate was added using a Bioraptr Flying Reagent Dispenser (FRD) workstation (Beckman Coulter, Indianapolis, IN, USA). The assay plates were incubated at room temperature for 2 h and fluorescence intensity was measured by an Envision plate reader (PerkinElmer, Shelton, CT).
(In general: In qHTS, concentration-response curves come from the screen itself.)
Take `COc1ccc(OC)c(CC(C)N)c1` (stereo not given): the “ratio activity, negative = inhibition” value was -2.21% [at 80.4 µM] (inactive).

`BrC(Br)Br`: the “ratio activity, negative = inhibition” value is 7.78% (inactive).

Consider `N#CCCSCCC#N`, for which the “ratio activity, negative = inhibition” value was -1.31% (inactive).

As for `CC(=O)/C=C/c1ccc2c(c1)OCO2`, the Potency is 43.9 µM (active).

On to `CC(C)CCCCCCCOP(=O)(Oc1ccccc1)Oc1ccccc1`, for which the “ratio activity, negative = inhibition” value is -0.427% [at 80.4 µM] (inactive).

As to `CCCCCCCCCCCCCCCCCCn1cc[n+](C)c1`, the Potency is 19.4 µM (active).

`C[C@]12Cc3nonc3C[C@@H]1CC[C@@H]1[C@@H]2CC[C@@]2(C)[C@H]1CC[C@]2(C)O`: the “ratio activity, negative = inhibition” value was 7.12% (inactive).

As to `O=C(CCCN1CCC2(CC1)C(=O)NCN2c1ccccc1)c1ccc(F)cc1`, the “ratio activity, negative = inhibition” value was -11.9% (inactive).

With `CCCCCCCCCBr`, the “ratio activity, negative = inhibition” value was -0.977% [at 80.4 µM] (inactive).

For the molecule `CCCCCCCCCCCCCN1CC(C)OC(C)C1` (stereo not given), the “ratio activity, negative = inhibition” value is 4.42% (inactive).

Regarding `Nc1ccccc1C(=O)OC/C=C/c1ccccc1`, the “ratio activity, negative = inhibition” value is -16.1% (inactive).

Consider `CC(C)OS(C)(=O)=O`, for which the “ratio activity, negative = inhibition” value was 0.669% [at 80.4 µM] (inactive).

For `CC1(C)C(/C=C(\Cl)C(F)(F)F)C1C(=O)OC(C#N)c1cccc(Oc2ccccc2)c1` (stereo not given), the “ratio activity, negative = inhibition” value is 1.79% [at 80.4 µM] (inactive).

Regarding `Clc1ccc(-c2ccc(Cl)c(Cl)c2Cl)c(Cl)c1Cl`, the “ratio activity, negative = inhibition” value is -17.9% (inactive).

For `Clc1ccc(C(c2ccc(Cl)cc2)C(Cl)(Cl)Cl)cc1`, the Potency result is “inactive”.

In the case of `O=C(CCl)C(Cl)Cl`, the Potency was 49.4 µM (active).

Regarding `O=C(O)C1C2CCC(O2)C1C(=O)O` (stereo not given), the “ratio activity, negative = inhibition” value is 5.5% (inactive).

In the case of `O=C(NC(=O)c1c(F)cccc1F)Nc1cc(Cl)c(OC(F)(F)C(F)F)c(Cl)c1`, the “ratio activity, negative = inhibition” value was 0.811% (inactive).

Take `C1CCC2CCCCC2C1` (stereo not given): the “ratio activity, negative = inhibition” value is -1.35% [at 80.4 µM] (inactive).

For `CC(C)OC(=O)C(O)(c1ccc(Cl)cc1)c1ccc(Cl)cc1`, the “ratio activity, negative = inhibition” value is -20.9% (inactive).

With `CN(C)CCc1c[nH]c2ccc(O)cc12`, the “ratio activity, negative = inhibition” value is -1.87% [at 80.4 µM] (inactive).

Take `CC1(c2ccc(Oc3ccccc3)cc2)OC(=O)N(Nc2ccccc2)C1=O` (stereo not given): the Potency was 24.7 µM (active).

For `Clc1ccc(C(Cl)(Cl)Cl)c(Cl)c1`, the “ratio activity, negative = inhibition” value was -1.88% [at 80.4 µM] (inactive).

As to `N#C/C=C/C#N`, the “ratio activity, negative = inhibition” value was 0.861% [at 80.4 µM] (inactive).

In the case of `CN(C)CCc1c[nH]c2cccc(O)c12`, the “ratio activity, negative = inhibition” value is 1.4% [at 80.4 µM] (inactive).

In the case of `BrCBr`, the “ratio activity, negative = inhibition” value was -2.92% [at 80.4 µM] (inactive).

With `Oc1ccc(C(=C(Cl)Cl)c2ccc(O)cc2)cc1`, the Potency is 19.5 µM (active).

Regarding `ClCc1ccc(Cl)cc1Cl`, the “ratio activity, negative = inhibition” value is 12.5% (inactive).

As for `Cc1cc(C)c(C2=C(OC(=O)CC(C)(C)C)C3(CCCC3)OC2=O)c(C)c1`, the “ratio activity, negative = inhibition” value was 1.58% [at 80.4 µM] (inactive).

Consider `CC(=O)c1cc(C(C)(C)C)cc2c1CCC2(C)C`, for which the “ratio activity, negative = inhibition” value was -7.94% (inactive).

As for `CCN(CC)c1c([N+](=O)[O-])cc(C(F)(F)F)c(N)c1[N+](=O)[O-]`, the “ratio activity, negative = inhibition” value is -10.7% (inactive).

For `Fc1cccc(Cl)c1CCl`, the “ratio activity, negative = inhibition” value was -4.79% (inactive).

On to `CCCCCCCCCCCCCCC(Br)C(=O)O` (stereo not given), for which the “ratio activity, negative = inhibition” value was 19.8% (inactive).

On to `O=C(CCl)Nc1ccccc1`, for which the Potency was 17.4 µM (active).

For the molecule `O=C1NCN(c2ccccc2)C12CCN(CC1COc3ccccc3O1)CC2` (stereo not given), the “ratio activity, negative = inhibition” value was 1.91% (inactive).

Turning to `Cn1cc(C2=C(c3cn(C4CCN(Cc5ccccn5)CC4)c4ccccc34)C(=O)NC2=O)c2ccccc21`, the “ratio activity, negative = inhibition” value was -19% (inactive).

Regarding `Cc1cc(C(F)(C(F)(F)F)C(F)(F)F)ccc1NC(=O)c1cccc(I)c1C(=O)NC(C)(C)CS(C)(=O)=O`, the “ratio activity, negative = inhibition” value was 9.03% (inactive).

For `CC(Cc1ccc(C(C)(C)C)cc1)CN1C[C@@H](C)O[C@@H](C)C1` (stereo not given in full), the “ratio activity, negative = inhibition” value is -7.85% (inactive).

On to `O=C(O)c1cc[c]([Hg][Cl])cc1`, for which the “ratio activity, negative = inhibition” value is 0.673% (inactive).

As to `Oc1ccc(C2(c3ccc(O)cc3)c3ccccc3-c3ccccc32)cc1`, the Potency was 11 µM (active).
